36 compounds from PubChem BioAssay can be followed below.

Values without a mark were called inactive.

The assay is described as follows: ATP-based viability of Huh7 replicon cells – cell-based, CellTiter-Glo luminescence, basal, 48 h, cytotoxicity control for HCV replication inhibitor project, primary screen (AID 1143).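 Further: Huh7 hepatoma cells carrying a hepatitis C replication reporter with no stimulus; test concentration not given here.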 The following applies: higher = more signal, called active from +8 up or from −8 down.
Regarding `CC(C)C(O)C1C=CC2C(=O)NC(=O)C2N1Nc1ccccn1` (stereo unspecified), the z-score is 0.813.
Under `C=CCC(OC(C)=O)[C@@H]1[C@@H](N(Cc2cccc3ccccc23)C(=O)c2ccc(-c3ccccc3)cc2)c2cc(OCCCO)ccc2N1C(=O)Cc1ccc2ccccc2c1` (stereo partly specified) stands -0.182; under `COc1cc(CO)cc(I)c1O[C@H]1C=C(C(=O)NCCO)C[C@@H]2O[C@H]12`, -4.18; under `CC(C)[Si](C#CCCc1ccccc1)(O[C@H](c1ccccc1)c1cn(Cc2ccccc2)nn1)C(C)C`, -1.12.
In the case of `O=C1[C@H]2C=C(I)[C@H](C[C@@H]2c2ccccc2)[C@@]12CO2` it was -0.496.
On to `C=C(/C(=C/C[C@@H](OC(C)=O)c1cccc(OCCO)c1)c1cnc2ccccc2c1)C(C)C`, for which the z-score was -1.69.
In the case of `COCCOC(=O)N1C(=O)[C@@]2(c3cc(C#CCC(C(=O)OC)C(=O)OC)ccc31)[C@H](C(=O)Nc1nc3ccccc3s1)[C@H]1C(=O)O[C@H](c3ccccc3)[C@H](c3ccccc3)N1[C@@H]2c1ccc(OCCO)cc1` it was -0.835.
In the case of `C=CCNC(=O)[C@H]1[C@@H]2C(=O)O[C@@H](c3ccccc3)[C@@H](c3ccccc3)N2[C@@H](c2ccc(OCCO)cc2)[C@]12C(=O)Nc1ccccc12` it was -1.62.
On to `COC(=O)[C@@]1(Cc2ccc(F)cc2)[C@H]2c3cc(C(=O)N(C)C)n(CCc4ccc(O)c(O)c4)c3C[C@H]2CN1C(=O)c1ccccc1`, for which the z-score was 0.395.
In the case of `C=CC[C@@]12N=C(c3ccc(OCCCO)cc3)O[C@@H]1c1ccccc1N(CCC)C2=O` it was -4.06; in that of `O=C(NC1CC1)[C@@H]1c2ccccc2C(=O)N(Cc2ccc(OC(F)(F)F)cc2)[C@H]1c1ccc(CO)cc1`, -2.05.
Under `COC(=O)[C@@]1(Cc2ccc(OC)cc2)[C@H]2c3cc(C(=O)N4CCCC4)n(Cc4ccc(C(F)(F)F)nc4)c3C[C@H]2CN1C(=O)c1ccccc1` stands -2.36.
In the case of `CCC(CC)C(O)C1C=CC2C(=O)N(c3ccccc3)C(=O)C2N1Nc1ccccc1F` (stereo unspecified) it was -1.14.
Consider `C=C(COC)C(=O)CC[C@@H](OC(C)=O)c1ccccc1OCCO`, for which the z-score is -2.43.
With `[N-]=[N+]=Nc1ccccc1[C@@H]1OC(c2ccc(OCCCO)cc2)=N[C@]1(CCS(=O)(=O)c1ccccc1)C(=O)NCC(O)CO` (stereo partly specified), the z-score was -1.33.
In the case of `COCCCNC(=O)[C@@]1(Sc2ccc(C)cc2)CC(=O)N(Cc2ccccc2C(F)(F)F)[C@@H]1c1ccc(CO)cc1I` it was -0.818.
Consider `COc1ccc([Si](C)(C)[C@H]2[C@H](CC(=O)N3Cc4ccccc4C[C@H]3CO)O[C@@]3(C(=O)N(C)c4ccccc43)[C@@H]2C)cc1`, for which the z-score was -7.33.
Under `CN1C(=O)C2C(C1=O)C1C=C(c3ccc(CO)cc3)C2C(C2CC2)N1C` (stereo unspecified) stands -0.131; under `COCCCNC(=O)[C@@]1(CCS(=O)(=O)c2ccccc2)COC(c2ccc(OCCCO)cc2)=N1`, -0.0036.
Under `COC(=O)[C@@]1(Cc2ccc(F)cc2)[C@H]2c3cc(C(=O)N4CCCC4)n(Cc4cc(F)cc5c4OCOC5)c3C[C@H]2CN1C(=O)c1ccccc1` stands -3.39; under `O=C1C[C@@](C(=O)NCc2ccccc2)(c2ccc([N+](=O)[O-])cc2)[C@@H](c2ccc(CO)cc2)N1C1CCCCC1`, -4.1.
Under `CCCCC(O)C1C=CC2C(=O)N(c3ccccc3)C(=O)C2N1Nc1ccc([N+](=O)[O-])cc1` (stereo unspecified) stands -3.32; under `CC1CC/C=C\[C@H]2OC34C=CCN(C(C)(C)C)C(=O)[C@H]3N(CCCO)C(=O)[C@@H]4C2C(=O)O1` (stereo partly specified), -0.032.
Regarding `CCCCCC1=C2CNC(Cc3ccccc3)(C(=O)OC)C=C2C(C)C1=O` (stereo unspecified), the z-score was -1.49.
Under `CCOC(=O)C1=C[C@@H](C(C)(C)C)N(S(=O)(=O)c2ccc(C)cc2)[C@H]1c1ccc(C#N)cc1` stands -3.61; under `COc1ccc([Si](C)(C)[C@@H]2[C@@H](CC(=O)N(CCO)Cc3ccccc3)O[C@]3(C(=O)N(Cc4ccc(I)cc4)c4ccccc43)[C@H]2C)cc1`, -4.48; under `C=CCNC(=O)[C@H]1[C@@H]2C(=O)O[C@@H](c3ccccc3)[C@@H](c3ccccc3)N2[C@@H](c2ccccc2OCCO)[C@]12C(=O)N(C(=O)OCCOC)c1ccc(C#Cc3ccc(OC)cc3)cc12`, -2.77.
In the case of `CCOC(=O)C[C@H]1[C@H](OC(=O)c2cc3ccccc3oc2=O)[C@@H](NC(=O)CC(C)C)c2cc(OCCCO)ccc2N1C(=O)Cc1ccc(OC)cc1`, the z-score is -0.387.
On to `O=C(NC1CC1)[C@@H]1c2ccccc2C(=O)N(CC23CC4CC(CC(C4)C2)C3)[C@H]1c1ccc(CO)cc1`, for which the z-score was -1.29.
In the case of `C=CCN1C(=O)[C@@]2(O[C@@H](CCn3cc([C@H](O)c4ccccc4)nn3)[C@H]([Si](C)(C)c3ccc(OC)cc3)[C@H]2C)c2cc(N3C(=O)c4cccc5cccc3c45)ccc21` it was -3.71; in that of `CCOC(=O)C[C@H]1[C@H](OC(=O)c2ccccc2-c2ccccc2)[C@@H](NC(=O)c2ccc3ccccc3c2)c2cc(OCCCO)ccc2N1C(=O)Cc1ccc(OC)cc1`, 0.0138; in that of `COC(=O)[C@@]1(Cc2ccc(OC)cc2)[C@H]2c3cc(C(=O)N4CCCC4)n(Cc4ccc(Cl)c(C(F)(F)F)c4)c3C[C@H]2CN1C(=O)c1ccccc1`, -3.32.
In the case of `CCCC[C@H]1C[C@@H]1[C@@H]1N(C(C)=O)[C@H](c2cccc(OC)c2)CC12CC2`, the z-score is -0.338.
Under `COc1ccc(CCNC(=O)[C@@H]2c3ccccc3C(=O)N(Cc3ccccc3OC)[C@H]2c2ccc(CO)cc2)cc1` stands -0.449; under `O=C1C=C(c2ccccc2)C(=O)C2=C1CC([C@H]1Oc3ccccc3S(=O)(=O)N3CCC[C@@H]13)=CC2`, -6.3; under `COCCOC(=O)N1C(=O)[C@@]2(c3cc(C#Cc4ccc(OC)cc4)ccc31)[C@H](c1ccc(OCCO)cc1)N1[C@H](c3ccccc3)[C@H](c3ccccc3)OC(=O)[C@H]1[C@@H]2C(=O)NC[C@H](O)c1ccccc1`, -1.07.
